From PubChem
IL1B secr inh: blocks inflammasome-driven IL-1 beta release | THP-1 LPS/ATP IL-1B secretion, AlphaLISA, 16 h; active compounds read low | activity change, % at 57.5 µM | actives 4.7% (n = 360,000) | AID 743279; in the data active means activity change below about -50%; inconclusive means mostly about -30% to -49%
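THP-1 cells pretreated 1 hr with compounds (up to 57.5 uM final), then stimulated with LPS (250 ng/mL final) plus ATP (1.25 mM final); secreted IL-1B measured by AlphaLISA after 16 hr, decreased signal indicating inhibition.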
HepG2 tox: counter-screen for TGF-b inhibitors: cytotoxicity in HepG2 cells; Potency, µM (titrated, usually from 46.1 µM), hits mostly cytotoxic; HepG2 CAGA-GFP viability, ATP luminescence, 18 h; actives 0.76% (n = 410,000)
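CellTiter-Glo luminescence gave cytotoxicity after 18 hours at 37 degrees C. The cells were HepG2 CAGA-GFP in 1% FBS DMEM, stimulated with 500 pg/mL TGF-beta after compound addition. %Activity was normalised to no-cell wells (complete cell-killing) and DMSO (no toxicity), and curves were fitted and classified.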
DT40 TDP1 no CPT: qHTS for Inhibitors of human tyrosyl-DNA phosphodiesterase 1 (TDP1): qHTS in cells in absence of CPT; DT40 Tdp1-/- hTDP1 cells, no CPT, ATP luminescence, 48 h; Potency, µM (series often up to 46.2 µM), actives largely listed as inhibitors; actives 15% (n = 420,000); AID 686978, 2013; further: nearly all actives have a fitted effect of over 55% in size
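Growth kinetics read by CellTiter-Glo luminescence after ≥48 hr at 37 °C. Cells: DT40 Tdp1-/- stably carrying human TDP1, 400 per well, compound exposure in the absence of CPT (DMSO vehicle).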
DT40 TDP1 CPT: DT40-hTDP1 cell growth loss with CPT | actives 12% (n = 420,000) | Potency, µM (series often up to 46.2 µM), actives largely listed as inhibitors | chicken DT40 Tdp1-/-;hTDP1 cells + 20 nM CPT, ATP luminescence, 48 h | AID 686979; further: nearly all actives have a fitted effect of over 55% in size
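Cell growth measured by CellTiter-Glo luminescence after a minimum 48 h, 37 C compound exposure with 20 nM CPT in Tdp1-knockout DT40 cells stably expressing hTDP1, seeded 400/well; qHTS titration format.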
TGFb inhibitor: blocks TGF-b signaling; HepG2 CAGA-GFP TGF-b/SMAD3 reporter, GFP fluorescence, 18 h; TGF-beta stimulated, 500 pg/mL final; Potency, µM (top dose mostly 46.1 µM), most hits filed as inhibitors; actives 1.2% (n = 410,000); further: nearly all actives have a fitted effect of over 65% in size
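HEPG2 CAGA-GFP, 1000 cells/well; 2 h settle, 37 C; cpd via pin tool; TGF-b 500 pg/mL final; 18 h, 37 C; GFP imaging ex488/em500-530; %Activity normalised to -TGF-b and +DMSO controls; CRC fit, curve class.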
S-ASM inh: inhibitors of human secretory acid sphingomyelinase; AID 504937; actives 0.006% (n = 340,000); P17405; Potency, µM (doses to about 57.5 µM), most hits filed as inhibitors; placental ASM, HMU-PC fluorogenic substrate, 60 min
Target sequence (P17405 47-631 limits assumed): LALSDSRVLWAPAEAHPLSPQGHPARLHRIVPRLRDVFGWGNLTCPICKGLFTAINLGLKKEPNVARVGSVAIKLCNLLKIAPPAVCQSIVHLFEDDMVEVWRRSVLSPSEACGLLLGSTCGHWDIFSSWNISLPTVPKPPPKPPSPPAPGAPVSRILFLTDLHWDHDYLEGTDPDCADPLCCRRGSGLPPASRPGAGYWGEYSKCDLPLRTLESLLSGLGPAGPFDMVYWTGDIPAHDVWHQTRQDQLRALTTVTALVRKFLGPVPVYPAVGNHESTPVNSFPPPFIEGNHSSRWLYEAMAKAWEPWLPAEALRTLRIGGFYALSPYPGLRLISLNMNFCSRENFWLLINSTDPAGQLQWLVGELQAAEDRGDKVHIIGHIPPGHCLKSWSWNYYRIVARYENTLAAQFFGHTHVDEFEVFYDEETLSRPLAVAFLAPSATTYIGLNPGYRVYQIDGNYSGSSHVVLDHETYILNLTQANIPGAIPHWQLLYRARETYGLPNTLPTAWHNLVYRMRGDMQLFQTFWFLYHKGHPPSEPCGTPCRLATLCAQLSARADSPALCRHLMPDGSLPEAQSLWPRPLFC
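HMU-PC0 cleavage (9 uM final) by human placental ASM, 60 min at 37 °C following 10 min compound exposure at RT; stopped at pH 10, fluorescence Ex 386/Em 447 nm.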
Each line names hits and unclear results; the compound was inactive in the other large screens. In the library only some 19% were active in any assay of this set; here they are far more common. Unless noted, the call rests on the fitted dose curve; in most records, active means well fitted curve in the direction sought with a large enough effect; inconclusive means small, poorly fitted or top-dose-only effect, or another doubt; inactive means no such curve, though single readings can be large; an effect the other way counts as inactive or inconclusive.

CCCC1(C(=O)OCC)NC(c2ccc(O)cc2)C2C(=O)N(c3cccc(C(C)=O)c3)C(=O)C21 (configuration not stated)	none
Cc1ccc(/C=C2\SC(=S)N(CCCC(=O)Nc3ccccn3)C2=O)cc1	DT40 TDP1 no CPT inconclusive, DT40 TDP1 CPT inconclusive
CC(C)(C)OC(=O)N(Cc1ccccc1)Cc1ccccc1OCc1cccc(NC(=O)c2ccccc2)c1	DT40 TDP1 no CPT 16µM, DT40 TDP1 CPT 16µM
COc1cc(-c2nc(C(=O)NCC3CCCO3)cc3c2[nH]c2ccccc23)cc(OC)c1OC (configuration not stated)	DT40 TDP1 no CPT 7.3µM, DT40 TDP1 CPT 5.8µM
O=C(NCC(=O)N1CCCC(C(F)(F)F)C1)c1ccc(Br)o1 (configuration not stated)	none (no result: S-ASM inh)
COc1ccc(C(=O)NC(C)c2ccccc2)cc1Br (configuration not stated)	none
CN1/C(=C\C(=O)c2cccs2)C(C)(C)c2ccccc21	none
COc1cccc(C(=O)Nc2c(C(=O)NC(C)(C)C)oc3ccccc23)c1	DT40 TDP1 no CPT inconclusive, DT40 TDP1 CPT 18µM (no result: IL1B secr inh, S-ASM inh)
CCOC(=O)c1sc(NC(=O)Nc2ccccc2Cl)cc1C	DT40 TDP1 no CPT 15µM, DT40 TDP1 CPT 23µM, TGFb inhibitor inconclusive
Cc1cc(C2=NNC(=NC3CC3)SC2)c(C)n1-c1ccccc1	DT40 TDP1 no CPT 23µM, DT40 TDP1 CPT inconclusive, TGFb inhibitor inconclusive
O=C(Cn1cnc2ccccc21)Nc1ccc2c(c1)OCCCO2	DT40 TDP1 no CPT 2.3µM, DT40 TDP1 CPT 8.2µM
O=C(CCNC(=O)c1ccccc1Cl)NCc1cccnc1	none
CCCCCCCC(=O)CC[C@@H]1[C@@H](C/C=C\CCCC(=O)OC(C)C)[C@@H](O)C[C@H]1O	DT40 TDP1 no CPT 7.5µM, DT40 TDP1 CPT 7.5µM (no result: IL1B secr inh, HepG2 tox, TGFb inhibitor, S-ASM inh)
CCOC(=O)c1c(C)oc2nc(C)nc(NCC3CCN(Cc4cccc(Cl)c4)CC3)c12	none (no result: IL1B secr inh, S-ASM inh)
COCC(C)n1c(SCC(=O)N2CC(=O)Nc3ccccc32)nc2ccccc2c1=O (configuration not stated)	none
O=C(CSc1ccc(Cl)cc1)NNC(=O)c1cccnc1	TGFb inhibitor inconclusive
COc1ccc(C2C(C(=O)N3CCC(C(N)=O)CC3)CC(=O)N2c2ccc(OC)cc2)cc1 (configuration not stated)	none
COc1cccc(NC(=O)Nc2nnc(N3C(C)CCCC3C)s2)c1 (configuration not stated)	DT40 TDP1 no CPT 18µM, DT40 TDP1 CPT inconclusive
CN(C)Cc1ccccc1-c1cc(N(C)Cc2ccco2)ncn1	none (no result: IL1B secr inh, HepG2 tox, TGFb inhibitor, S-ASM inh)
CN1C2C=C3C(C#N)=C(N)C(C#N)(C#N)[C@H](c4c(F)cccc4F)[C@H]3C1CC2 (some centres not stated)	IL1B secr inh -93, DT40 TDP1 no CPT 10µM, DT40 TDP1 CPT 7.3µM
COc1cc(C(=O)NCCCN2CCCC2=O)cc(Br)c1OCc1ccccc1	DT40 TDP1 no CPT 18µM, DT40 TDP1 CPT inconclusive
CCOC(=O)C1=C(N)Oc2cc(O)ccc2C1c1ccc([N+](=O)[O-])cc1 (configuration not stated)	IL1B secr inh -69.8, TGFb inhibitor inconclusive, S-ASM inh inconclusive
CN(C)C(=O)c1ccc(NC(=O)CC2SC(N3CCCC3)=NC2=O)cc1 (configuration not stated)	none
O=C(Cc1ccc([N+](=O)[O-])cc1)N1N=C(C2CC2)CC1(O)C(F)(F)F (configuration not stated)	DT40 TDP1 no CPT inconclusive, DT40 TDP1 CPT 26µM
O=C(Nc1ccccc1)c1ccc(NCc2ccco2)c(S(=O)(=O)N2CCOCC2)c1	DT40 TDP1 no CPT inconclusive
C#CCN(C(=O)C1CCC(=O)N(CCc2cccc(F)c2)C1)C1CCCCC1 (configuration not stated)	DT40 TDP1 no CPT 6.51µM, DT40 TDP1 CPT 18.4µM (no result: S-ASM inh)
CC(C)(C)OC(=O)N1CCC(c2c(C(=O)NC3CCN(Cc4ccccc4)CC3)cnn2-c2cccc(F)c2)CC1	DT40 TDP1 no CPT 9.2µM, DT40 TDP1 CPT 12µM, TGFb inhibitor inconclusive (no result: IL1B secr inh, S-ASM inh)
COc1ccc2c(c1)CCc1c(C(=O)Nc3ccc(F)c(Cl)c3)noc1-2	none (no result: IL1B secr inh, S-ASM inh)
COc1ccc(Nc2oc(COc3ccc(OC)cc3)nc2C#N)cc1	DT40 TDP1 no CPT inconclusive, S-ASM inh inconclusive
COC(=O)c1ccc(NC(=O)Nc2ccc(F)cc2)cc1	IL1B secr inh inconclusive, DT40 TDP1 no CPT 13µM, DT40 TDP1 CPT 18µM
CCN(CC(=O)NCC(=O)Nc1ccc(Br)cc1C)Cc1ccccc1	IL1B secr inh -63, DT40 TDP1 no CPT inconclusive
CCOC(=O)c1cc(-c2cccs2)nc2c1c(C)nn2-c1ccccn1	IL1B secr inh -79.1, DT40 TDP1 no CPT 14.6µM, DT40 TDP1 CPT 14.6µM, TGFb inhibitor inconclusive
COc1ccc(NC(=O)CSc2nnc(-c3cccnc3)o2)c(OC)c1	none
Cc1nc(N2CCCC2)ncc1C(=O)Nc1ccc(F)cc1F	none (no result: IL1B secr inh, S-ASM inh)
